Screening data from PubChem.
D2 PAM-1: HTS Assay for Positive Allosteric Modulators of the Human D2 Dopamine Receptor: Primary Screen for Potentiators. 340,000 compounds, 0.34% hits. D(2) dopamine receptor (Homo sapiens), P14416. potentiation, % at 10 µM. HEK293 T-REx D2, calcium flux, EC20 dopamine potentiation;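 active = potentiation over 3 SD above the plate norm, cut at about 30% in these data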; note: 0% is about no effect
Target sequence (P14416 whole entry, looked up): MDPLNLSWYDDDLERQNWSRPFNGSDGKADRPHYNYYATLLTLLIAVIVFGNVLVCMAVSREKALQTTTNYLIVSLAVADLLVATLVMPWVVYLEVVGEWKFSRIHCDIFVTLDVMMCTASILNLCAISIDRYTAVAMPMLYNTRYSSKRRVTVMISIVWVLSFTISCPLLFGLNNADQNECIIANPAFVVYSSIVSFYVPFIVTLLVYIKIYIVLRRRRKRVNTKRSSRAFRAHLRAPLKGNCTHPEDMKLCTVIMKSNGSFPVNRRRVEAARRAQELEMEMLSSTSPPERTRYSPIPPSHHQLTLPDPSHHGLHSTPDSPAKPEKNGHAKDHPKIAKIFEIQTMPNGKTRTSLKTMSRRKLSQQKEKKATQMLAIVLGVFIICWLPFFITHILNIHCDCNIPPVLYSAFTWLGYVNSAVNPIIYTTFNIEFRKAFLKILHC
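Cells plated with tetracycline inducer and held overnight at 30 C; calcium dye loaded 30–90 min at room temperature; baseline taken, compound added and read 180 s; EC20 dopamine then added and read 180 s.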
D2 ag-1: HTS Assay for Allosteric Agonists of the Human D2 Dopamine Receptor: Primary Screen for Agonists; D(2) dopamine receptor (Homo sapiens), P14416; HEK293 T-REx D2 cells, calcium flux agonist mode; 340,000 compounds, 0.53% hits; activation, % at 2 µM; AID 485358, 2010;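 active = activation over 3 SD above normal in the single-dose calcium agonist read, cut at about 30% in these data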; note: 0% is about no effect
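Calcium-flux readout, 1 cycle/sec over 180 s following compound pin transfer, in inducible HEK293 Trex D2 cells (force-coupled); dopamine controls included. Positive calcium responses during this window marked compounds as potential agonists.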
D2 PAM-2: Beta-Arrestin HTS for Positive Allosteric Modulators of the Human D2 Dopamine Receptor: Potentiators. AID 624464, 2012. DiscoveRx D2 beta-arrestin cells, luminescence, 90 min; 100% = 57 uM dopamine signal. D(2) dopamine receptor (Homo sapiens), P14416. 360,000 compounds, 0.23% hits. potentiation, % (test concentration not listed); in the data active = potentiation above about 50%; inconclusive = mostly about 30% to 49%
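PathHunter D2 cells, attached overnight at 37 deg C, received compound in DMSO plus dopamine at EC20 (50 nM final) for 90 min at 37 deg C. Beta-arrestin recruitment was read as luminescence after 1 h with detection reagent at ambient temperature.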
D2 antag: HTS Assay for Allosteric Antagonists of the Human D2 Dopamine Receptor: Primary Screen for Antagonists; D(2) dopamine receptor (Homo sapiens), P14416; inhibition, % at 10 µM; 340,000 compounds, 2% hits; HEK293 TREx D2 cells, calcium flux, dopamine EC80; in the data active = inhibition above about 30%; inactive = below that, where a call was filed; note: 0% is about no effect
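Compounds are added to dye-loaded, induced HEK293 T-REx cells coupled to calcium release via D2; after a 3 min kinetic read an EC80 dopamine stimulus is given and fluorescence is recorded for 3 more min.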
D2 ag-2: Beta-Arrestin HTS for Positive Allosteric Modulators of the Human D2 Dopamine Receptor: Agonists; D(2) dopamine receptor (Homo sapiens), P14416; DiscoveRx PathHunter D2 beta-arrestin, luminescence, 90 min; 100% = 57 uM dopamine signal; activation, % (test concentration not listed); 360,000 compounds, 0.084% hits; in the data active = activation above about 40%; inconclusive = between about 15% and that limit
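Agonist mode: compounds alone added to overnight-plated D2 PathHunter cells for 90 min at 37 C, with 57 uM final dopamine (EC100) defining full response. Beta-arrestin recruitment detected by chemiluminescent reagent, read after 1 h at ambient temperature.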
* hit, by the source's call; ? = inconclusive; · = no result given. Shown are actives, neighbours in structure and some others; about 2.4% of the full set was active somewhere.

SMILES	D2 PAM-1	D2 ag-1	D2 PAM-2	D2 antag	D2 ag-2
Cc1ccc(CNC(=O)c2cc3c(s2)CN(Cc2ccccc2)C3)cc1	-13	0	-14	39*	-1
COc1ccc(-n2ncc(C(=O)N3CCN(Cc4ccccc4)CC3)c2C2CCN(C(=O)OC(C)(C)C)CC2)cc1	-2	0	·	·	·
O=C(COC(=O)CCNS(=O)(=O)c1ccc(Cl)cc1)NCc1ccccc1	·	·	-10	·	-2
O=C(NC1CCN(Cc2ccccc2)CC1)c1cccc(S(=O)(=O)Nc2ccc(F)cc2)c1	-28	0	-6	45*	2
CCn1c(=O)c2cc(C(=O)NCCCN3CCN(c4ccc(F)cc4)CC3)sc2c2ccccc21	-21	6	·	·	·
Cc1ccc(C)c(N2CCN(C(=O)CN3C(=O)COc4ccc(S(=O)(=O)N5CCOCC5)cc43)CC2)c1	6	-1	·	·	·
CC(NC(=O)Cn1cccc1C(=O)c1ccccc1)c1ccc2c(c1)OCCO2 (stereo not given)	34*	0	-6	9	-2
N#Cc1ccccc1CN1C(=O)c2ccccc2Sc2ccc(C(=O)OCc3ccco3)cc21	5	2	·	·	·
Cc1ccc(C(=O)CCNc2ccccc2)o1	-7	0	29	33*	-5
O=C(C1COc2ccccc2O1)N1CCN(c2ccccc2)CC1 (stereo not given)	-4	0	-13	41*	-1
Cc1cc(C)cc(N2C(=O)CSC23C(=O)N(CC(=O)NCCc2ccccc2)c2ccccc23)c1 (stereo not given)	3	1	·	·	·
CCn1c2ccccc2c2cc(NC(=O)c3cccc([N+](=O)[O-])c3)ccc21	-12	1	-2	42*	1
Cc1ccc(CNC(=O)Cn2cc3c(n2)-c2c(oc(C(=O)N4CCOCC4)c2C)CC3)cc1	-4	0	·	·	·
CN(C)c1ccc(NC(=O)CN2C(=O)c3ccccc3Sc3ccc(C(=O)N4CCCC4)cc32)cc1	-2	0	·	·	·
Cc1ccc(CNC(=O)Nc2ccc3c(c2)N(C)C(=O)CS3)cc1	-8	-1	-6	-5	-4
COc1ccc([C@H]2CC(=O)C=C(c3ccc(C)c4ccccc34)C2)cc1	12	-1	-7	-5	-3
CCC(Cn1nnc2ccccc2c1=O)NC(=O)Nc1cc(OC)cc(OC)c1 (stereo not given)	-8	-1	·	·	·
CCCN1CCN(C(=O)CCc2nnc3ccc(N4CCN(c5cccc(OC)c5)CC4)nn23)CC1	-5	-1	-4	32*	-6
Cc1cccc(NC(=S)N(CCCN2CCOCC2)C(C)c2cc3ccccc3o2)c1 (stereo not given)	-10	0	-17	35*	-7
COc1ccc(NC(=O)C2CCC(=O)N2S(=O)(=O)c2ccc(C)cc2)cc1Cl (stereo not given)	-45	1	-14	34*	-1
CC(C)c1ccc(-c2nc(N3CCCC3)nc3n[nH]c(N)c23)cc1	44*	0	-6	2	-1
CS(=O)(=O)N1CCCC(C(=O)N2CCN(c3cccc(Cl)c3)CC2)C1 (stereo not given)	6	1	2	31*	4
CCn1cc(C(=O)N[C@@H](C)C(=O)OC)c(=O)c2cc3c(cc21)OCO3	-4	1	-3	44*	-4
COc1ccc(Cc2nnc(NC(=O)c3c(-c4ccccc4)noc3C)s2)cc1	34*	-2	-2	-18	-3
Cn1c(=O)oc2cc(S(=O)(=O)N3CCCC(C(=O)NCCc4ccc(Cl)cc4)C3)ccc21 (stereo not given)	-11	-1	·	·	·
SMILES	D2 PAM-1	D2 ag-1	D2 PAM-2	D2 antag	D2 ag-2
OCCN1CCN(CC/C=C2/c3ccccc3CSc3ccccc32)CC1	·	·	-15	·	-7
Cc1ccc2nc(N(Cc3cccnc3)C(=O)c3ccco3)sc2c1	-6	0	·	·	·
COc1cn(CC(=O)Nc2ccc(F)cc2)c(CN2CCCCC2)cc1=O	15	0	·	·	·
Cc1ccc(CC(=O)NCc2cccnc2)cc1	4	1	·	67*	·
Cc1nn2c(N3CCOCC3)cc(C(C)(C)C)nc2c1-c1ccc(Cl)cc1	2	-1	5	-6	-2
Cc1cc(C)c(NC(=O)CSc2ncc(S(=O)(=O)c3ccc(C(C)(C)C)cc3)c(=O)[nH]2)c(C)c1	-2	0	·	·	·
Cc1occc1C(=O)N/N=C/c1ccccc1[N+](=O)[O-]	7	0	-2	35*	-2
CC1=CC(c2ccccc2)n2nc(NS(=O)(=O)c3ccc(C)cc3)nc2N1 (stereo not given)	-3	-1	-5	121*	0
COc1ccc(CCNC(=O)C(=O)NCC(c2cccs2)S(=O)(=O)c2ccccc2)cc1 (stereo not given)	4	1	·	·	·
CCCCCOC(=O)Cn1c(=O)c2c(nc(N3CCOCC3)n2C)n(C)c1=O	1	0	-9	10	-3
CCCNC(=S)NC1CC2CCC(C1)N2Cc1ccccc1 (stereo not given)	-6	0	-18	67*	0
CCN(CC)S(=O)(=O)c1cccc(C(=O)NCC2(N3CCOCC3)CCCCC2)c1	3	0	-2	39*	-4
COc1ccc2c(c1)cc1c(=O)n(CC(=O)NCCCc3ccccc3)nc(C)n12	19	0	·	·	·
COc1ccc(NC(=O)c2ccc(-c3ccccc3Cl)o2)cc1	-17	-1	-25	42*	-3
Cc1nn(-c2ccc3nnc(C)n3n2)c(C)c1CCC(=O)Nc1ccc(OC(F)(F)F)cc1	-6	0	·	·	·
O=C(Nc1ccc(F)cc1)c1ccc(Cn2nc(N3CCN(c4ccccc4)CC3)ccc2=O)o1	-1	0	·	·	·
COc1ccc(CCNC(=O)C(C)n2nc(C)c3sc4ccccc4c3c2=O)cc1OC (stereo not given)	4	1	·	·	·
CCN(CC)S(=O)(=O)c1cccc(-c2nnc(SCC(=O)c3cc(C)n(C4CC4)c3C)o2)c1	3	1	11	-5	0
O=C1CC(N2CCC(C(=O)N3CCCCC3)CC2)C(=O)N1 (stereo not given)	·	2	-8	38*	-2
CC(=O)c1ccc(S(=O)(=O)N2CCN(CCOc3ccc(Br)cc3)CC2)cc1	0	1	-3	-6	2
CCN(Cc1ccc2c(c1)OCCO2)C(=O)CN1C(=O)NC2(CCCCC2)C1=O	4	1	-3	41*	-2
